Measurements taken from PubChem BioAssay AID924 (National Center for Advancing Translational Sciences (NCATS), 2007).
Screen size: about 130,000 compounds; about 1,200 (0.92%) were called active. Inconclusive results (about 3%) are left out. Shown is part of a subset that was picked to be rich in actives. Unmarked numbers belong to inactive results. Calls follow the shape of the dose curve; as a rule, active = well fitted cell-killing curve with a large enough effect; inconclusive = small, poorly fitted or top-dose-only effect; inactive = no such curve, though single readings can be large or run the other way.

Experiment: qHTS Screen for Compounds that Selectively Target Cancer Cells with p53 Mutations: Cytotoxicity of p53ts Cells at the Permissive Temperature; also: nearly all actives have a fitted effect of over 55% in size;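 as to activity change, negative = cytotoxicity: 0% = DMSO and -100% = full killing by reference compound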
Details: H1299-p53A138V at 32C, ATP luminescence viability, 24 h; series mostly up to 46.1 µM; activity change, negative = cytotoxicity: at the top concentration
In short: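 ATP-content luminescence (ATPlite) read-out after 24 h compound exposure at 32C in H1299-p53A138V cells (600/well). Tested up to 46 uM. Normalized to DMSO (0%) and 100 uM tamoxifen (100% killing); Hill-fit AC50.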
Potency is read from the fitted curve at half-maximal effect.

Structure (SMILES)	activity change, negative = cytotoxicity	Potency
COc1ccccc1N1CCN(C2C(=O)c3ccccc3N2C(C)=O)CC1 (centres undefined)	13.8%	
Cc1nn2c3ccccc3nc2n(C)c1=O	5.55%	
Cc1ccc(CSc2nc3cccnc3n2Cc2ccc(C(=O)NC3CC3)cc2)cc1		2.24 µM (active)
CC(=O)c1cccc(NC(=O)c2nc(-c3ccccc3)n(-c3cccc(C)c3)n2)c1	4.4%	
CCOC(=O)c1ccc(NC(=O)c2nc(SCc3ccc(F)cc3)ncc2Cl)cc1	-4.24%	
O=c1oc2cc(O)ccc2cc1-c1ccc(F)cc1	-2.7%	
O=C(Nc1ccccc1Cl)N1CCC(CN2CCCCC2)CC1	8%	
Cc1sc2ncn(CC(=O)N3CCN(c4ccc(F)cc4)CC3)c(=O)c2c1S(=O)(=O)N1CCN(c2ncccn2)CC1	20.4%	
CCOc1ccc(NC(=O)c2ncoc2-c2ccco2)cc1		12.6 µM (active)
Cc1csc(-c2nc3ccccc3n2C)n1		15.8 µM (active)
COc1ccc(C2=NC3(CCCCC3)N(CC(=O)Nc3ccc(C(C)C)cc3)C2=O)cc1	8.4%	
CSc1oc(-c2cccs2)nc1S(=O)(=O)c1ccc(Br)cc1	14.3%	
O=C(CCc1nc(CN2CCN(S(=O)(=O)c3ccc(F)cc3)CC2)no1)N1CCCCC1	2.7%	
CC(C)(C)c1csc(NC2=NS(=O)(=O)c3ccccc32)n1		12.6 µM (active)
COc1cc(NC(=O)c2noc3c2CSc2ccccc2-3)cc(OC)c1OC	-2.69%	
Cc1ccccc1Nc1nn2c(=O)c3ccc(C(=O)NCCc4ccc(Cl)cc4)cc3nc2s1		15.8 µM (active)
CCC(C(=O)Nc1cccc(-c2nc3cccnc3s2)c1C)c1ccccc1 (centres undefined)	-4.21%	
c1csc(-c2nc(-c3ccncc3)no2)c1	-13.7%	
CCOc1ccc2oc(=O)cc(CN3CCN(C(=O)c4ccc(F)cc4)CC3)c2c1	8.43%	
Cc1ccc2nc(CC(=O)c3ccc4ccccc4c3)c(=O)[nH]c2c1	3.51% [at 9.22 µM]	
Cc1nn(CC(=O)N2CCN(c3cccc(C(F)(F)F)c3)CC2)c(=O)c2cc3sccc3n12	-3.21%	
CC(C)c1nc(-c2ccccn2)no1	4.68%	

Structure (SMILES)	activity change, negative = cytotoxicity	Potency
CC(=O)c1cccc(Nc2ccc3cc(S(=O)(=O)N4CCC(C)CC4)ccc3n2)c1	19.8%	
CCOc1ccccc1NC(=O)CSc1ncc(S(=O)(=O)c2ccc(C(C)(C)C)cc2)c(=O)[nH]1	3.76%	
Cc1cc(Cl)ccc1NC(=O)Cc1ccc(NC(=O)N2CCCCc3ccccc32)cc1	4.61%	
COc1cc(NC(=O)CCn2nc(C)cc2C)cc(OC)c1OC	-3.71%	
Cn1c(COc2ccccc2C(C)(C)C)nc2ccccc21	-23.2%	
Cc1c(NC(=O)Cc2ccccc2)cccc1-c1nc2cccnc2s1	6.14%	
COc1cn(CC(=O)Nc2cccc(C)c2C)c(CN2CCCCC2)cc1=O	-3.44%	
Cc1nn(CC(=O)NCCc2ccccc2)c(=O)c2c1sc1ccccc12	18.9%	
CCSc1ncc(Cl)c(C(=O)Nc2cc(C)ccc2C)n1	12.7%	
O=C(Cn1c(=O)nc(-c2ccccc2)c2cc(Cl)ccc21)NCc1ccc(Cl)cc1		10 µM (active)
CN(c1nc2ccccc2n2c(-c3ccco3)nnc12)S(=O)(=O)c1ccccc1	6.38%	
NC(=O)CSc1oc(-c2cccs2)nc1S(=O)(=O)c1ccccc1	6.56%	
CCN1CCC(N(Cc2ccc(F)cc2)C(=O)Nc2cc(C)ccc2C)CC1	-2.24%	
COc1ccccc1CNC(=O)Cn1nc(C)c2nn(-c3ccc(Cl)cc3)c(C)c2c1=O	4.68%	
COc1ccc(S(=O)(=O)NCC(c2ccc(N(C)C)cc2)N2CCc3ccccc32)cc1OC (centres undefined)	-1.28%	
CCOC(=O)c1cccc(NS(=O)(=O)c2cc(-c3cnc(C)o3)ccc2OC)c1	8.04%	
COc1ccc(-c2nc(-c3ccccc3)no2)c(OC)c1		5.01 µM (active)
CC(C)n1c(-c2cccs2)nc2ccccc21	-3.01%	
c1coc(-c2nc3nc4ccccc4n3nc2-c2ccco2)c1	-9.48%	
CC(C)c1ccc(NC(=O)c2ccc3c(O)c(S(=O)(=O)c4ccccc4)c(=O)[nH]c3c2)cc1		12.6 µM (active)
COc1ccc(N(C)C(=O)C2CCN(S(=O)(=O)c3cc(Br)cc4c3N(C(C)=O)CC4)CC2)cc1	1.57%	
COc1ccc2cc(-c3nc(Cl)c4c5c(sc4n3)CC(C)CC5)c(=O)oc2c1 (centres undefined)	5.32%	
